The source of these data is PubChem BioAssay (NCATS).

Inconclusive results are not listed. The source made the active and inactive calls. Calls come from the whole dose curve; as a rule, active = well fitted curve in the direction sought with a large enough effect; inconclusive = small, poorly fitted or top-dose-only effect, or another doubt; inactive = no such curve, though single readings can be large; an effect the other way counts as inactive or inconclusive.

A short description of assay [1]: HPAF-II 24hr Apoptosis Induction qHTS against the NCATS CANVASS Library (AID 1347356). The gist of the method:
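Caspase-Glo 3/7 luminescence, read after 15 min room-temperature development, measures apoptosis in HPAF-II cells treated 24 h at 37 degrees C with an 11-point concentration series; 500 cells/well; doxorubicin control.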

The nature of assay [2]: HEK293 18hr Apoptosis Induction qHTS against the NCATS CANVASS Library (AID 1347357). The procedure, abridged: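 Natural products applied to HEK293 for 18 hr; Caspase-Glo 3/7 readout.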
Assay [3] can be described thus: HPAF-II 18hr Apoptosis Induction qHTS against the NCATS CANVASS Library (AID 1347360). The procedure, abridged:
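Luminescent DEVD-substrate signal, proportional to caspase activity, is measured in HPAF-II cells after 18-hour treatment across a concentration series; doxorubicin serves as control.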

The nature of assay [4]: HEK293 12hr Apoptosis Induction qHTS against the NCATS CANVASS Library (AID 1347361). The gist of the method: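 Luminescent caspase-3/7 signal, proportional to enzyme activity, was recorded from HEK293 cultures in DMEM + 10% FBS treated for 12 hours with titrated natural products (11 points). Doxorubicin (0.1nM - 4uM) served as control.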
In assay [5] the test system is NAD(P)H diaphorase (Clostridium kluyveri). Put plainly: Diaphorse counterscreen qHTS: Assay Interference Panel against the NCATS CANVASS Library (AID 1347362). The gist of the method:
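Counterscreen for coupling-enzyme interference: resorufin fluorescence from resazurin/NADH turnover, read after 5 min at room temperature. Compounds were tested over an 11-point series after 15 min dark preincubation with diaphorase in PBS-Tween.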

For assay [6], the target named is Nuclear receptor subfamily 1 group I member 3 (Homo sapiens) (UniProt Q14994). Nature of the assay: qHTS for Constitutive Androstane Receptor (CAR) Antagonist screened against the NCATS CANVASS Library (AID 1347372). Note: potency is the fitted concentration of half-maximal effect. The gist of the method:
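Antagonist mode: compound added alongside 50 nM CITCO to HepG2-hCAR-CYP2B6 reporter cells, 24hr at 37C. Viability by CellTiter-Fluor fluorescence, then CAR-driven luciferase by ONE-Glo luminescence.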

Assay [7] has the same target. Nature of the assay: qHTS for Constitutive Androstane Receptor (CAR) Agonist screened against the NCATS CANVASS Library (AID 1347373).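 Note: every well also contained 1.5 µM PK11195 alongside the test compound.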 The procedure, abridged:
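Agonist mode with 1.5uM PK11195 present: compounds for 24hr on HepG2-hCAR-CYP2B6 cells. CellTiter-Fluor fluorescence (ex 405, em 540 nm) gives viability; ONE-Glo luminescence reports CAR activation.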

A short description of assay [8]: 10-beta competent E. coli microbial cell viability qHTS against the NCATS CANVASS Library (AID 1347376). Note: series mostly up to about 46 µM. The gist of the method: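 Read-out: BacTiter-Glo ATP luminescence, taken 20 min after reagent addition. Beforehand, 10-beta competent E. coli at 0.2 OD had been incubated overnight at 37C with compounds at 11 concentrations.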
Assay [9] in a line: DH5-alpha competent E. coli microbial cell viability qHTS against the NCATS CANVASS Library (AID 1347377). The conditions noted are these: outcome: dose series up to 46.1 µM unless noted. The gist of the method: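 Bacterial viability as ATP-dependent luminescence (BacTiter-Glo), read after overnight 37 °C exposure of DH5-alpha competent E. coli to compounds in 11-point titration.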

Assay [10] in a line: qHTS for Inflammasome Signaling Inhibitors: IL-1-beta AlphaLISA screen against the NCATS CANVASS Library (AID 1347379).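 Note: human THP-1 cells primed with LPS then triggered with ATP.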 The gist of the method:
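Secreted IL-1B from human THP-1 cells quantified by AlphaLISA 16 hr after compound addition (final up to 57.5 uM). A 1 hr compound pretreatment preceded inflammasome activation with 250 ng/mL LPS plus 1.25 mM ATP (final).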

The nature of assay [11]: Cytotoxicity qHTS for assessment of Hepg2 cells membrane integrity screened against the NCATS CANVASS Library (AID 1347387). The gist of the method: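 Membrane damage quantified as fluorescent LDH-release signal (ex 560, em 590 nm) in HepG2 cells treated 5 hr at 37C. qHTS format, 11 concentrations spanning 0.59 nM - 46 uM final, cells plated at 2000 per well the night before.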

Assay [12] is described as follows: qHTS for Activators of p53 Stress Response Pathway screened against the NCATS CANVASS Library (AID 1347388). Note: potency is the fitted concentration of half-maximal effect. The procedure, abridged: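 Beta-lactamase reporter driven by p53 response elements in HCT-116 cells, read as the 460 nm/530 nm emission ratio after CCF4 loading, following 16 h of exposure to an 11-point series. Cell viability was measured in the same wells by CellTiter-Glo luminescence.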

The nature of assay [13]: Redox Reaction Profiling qHTS: Assay Interference Panel against the NCATS CANVASS Library (AID 1347401). The gist of the method: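 Redox-cycling liability assessed as DTT-driven conversion of resazurin (5 uM, with 200 uM DTT, HEPES pH 7.3) to fluorescent resorufin. Fluorescence at 525/598 nm measured initially and after 15 min dark incubation.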

Sequence of Nuclear receptor subfamily 1 group I member 3 (Homo sapiens) (Q14994 whole entry, looked up): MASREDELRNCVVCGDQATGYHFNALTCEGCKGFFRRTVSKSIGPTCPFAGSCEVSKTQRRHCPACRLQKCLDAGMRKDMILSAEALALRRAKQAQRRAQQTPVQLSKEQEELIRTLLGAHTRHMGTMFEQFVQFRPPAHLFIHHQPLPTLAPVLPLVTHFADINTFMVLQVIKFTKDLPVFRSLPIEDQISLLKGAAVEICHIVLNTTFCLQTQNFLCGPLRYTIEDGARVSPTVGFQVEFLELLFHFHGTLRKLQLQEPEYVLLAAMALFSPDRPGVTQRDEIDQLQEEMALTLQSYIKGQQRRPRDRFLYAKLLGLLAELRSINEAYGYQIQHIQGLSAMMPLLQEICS

With `COc1cc(C2C3=C(Cc4cc5c(cc42)OCO5)C(=O)OC3)cc(OC)c1OC` (configuration not stated), the compound was classed as inactive in [1], in assay [4], in assay [8], in assay [9] and in assay [11]. The Potency result in assay [2], in assay [3], in assay [5], in [7], in assay [10] and in [12] was “inactive” in each case. Also, the Potency entry in assay [13] was “inactive”. Also, the Potency in [6] is 0.117 µM (active).

As for `C=C1C[C@H]2O[C@@H]3[C@@H]4[C@H](CC[C@@](C)(O)[C@@H]42)[C@H](C)COC3(C)[C@@H](OC(=O)CCCCCCC)C[C@H]1O` (some centres not stated), the outcome in assay [1], in [4], in assay [8], in assay [9] and in assay [11] was inactive. In addition, the Potency entry in [2], in assay [3], in assay [6], in assay [7], in assay [12] and in assay [13] was “inactive” in each case.

Regarding `CC1=C[C@H]2[C@H]3C(=O)C(c4ccc(O)cc4)=C[C@@]3(c3ccc(O)cc3)[C@@H]1C(=O)[C@]2(C)O`, the call in assay [1], in assay [4], in [8], in assay [9] and in assay [11] was inactive. Moreover, the Potency entry in assay [2], in [3], in assay [5], in assay [7], in assay [10] and in [13] was “inactive” in each case. Further, the Potency in assay [6] was 0.933 µM (active); in assay [12] it was 0.331 µM (active).

For `O=C1CCC(=O)N(O)CCCCCNC(=O)CCC(=O)N(O)CCCCCNC(=O)CCC(=O)N(O)CCCCCN1`, the compound was classed as inactive in [1], in [4], in assay [8], in [9] and in assay [11]. Also, the Potency result in assay [2], in [3], in [5], in [6], in assay [7] and in [10] was “inactive” each time. The Potency result in assay [12] and in [13] was “inactive” in each case.

For the compound `C=C[C@]1(C)CC[C@@H]([C@H](C)C(=O)/C=C/C(C)(C)O)O1`, the compound was called inactive in assay [1], in assay [4], in [8], in assay [9] and in assay [11]. Further, the Potency result in assay [2], in [3], in [5], in assay [6], in assay [10] and in assay [12] was “inactive” each time. For the same compound, in assay [13], the Potency result was “inactive”.

Regarding `COc1cc2ccc(=O)oc2c(O)c1O[C@@H]1O[C@H](CO)[C@@H](O)[C@H](O)[C@H]1O`, the result in [1], in assay [4], in [8], in assay [9] and in [11] was inactive. Besides, the Potency entry in [2], in assay [3], in assay [5], in [6], in assay [7] and in assay [12] was “inactive” in each case. Moreover, the Potency result in assay [13] is “inactive”.

As for `O=C1c2c(O)cc(O)cc2OC(c2ccc(O)cc2)C1O` (configuration not stated), the call in assay [1], in [4], in assay [8], in assay [9] and in assay [11] was inactive. The Potency entry in assay [2], in assay [3], in [5], in [6], in assay [7] and in assay [10] was “inactive” throughout. In addition, the Potency result in assay [12] and in [13] was “inactive” each time.
